Inconclusive results are not listed. Values without a mark were called inactive. Unless noted, calls come from the whole dose curve; as a rule, active = well fitted cell-killing curve with a large enough effect in the repeat runs; inconclusive = weak or mixed curves, or effect the other way; inactive = no such curve, though single readings can be large or run the other way.
System: not listed separately
Experiment: qHTS assay to identify small molecule antagonists of the farnesoid-X-receptor (FXR) signaling pathway - cell viability counter screen (AID 743221; active = well fitted cell-killing curve with a large enough effect in the repeat runs, not every such curve was filed as active; note: nearly all actives have a fitted effect of over 50% in size)
Conditions: FXR-bla HEK293T viability, CellTiter-Glo luminescence, 16 h; series mostly up to 62.6 µM; activity change, negative = cytotoxicity: at the top concentration
Summary of the method: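 CellTiter-Glo, 30 min RT, luminescence; same wells as the LiveBLAzer FRET read. Cells: FXR-UAS-bla HEK 293T. Treatment: compound with chenodeoxycholic acid 50 uM final, 16 h at 37 C.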
% is set by controls: 0 for no effect and ±100 for the full control effect.

Structure (SMILES) | activity change, negative = cytotoxicity
O=C(CCCl)NCc1ccccc1 | 1.89%
O=C(O[C@@H](C(=O)O)[C@@H](OC(=O)c1ccccc1)C(=O)O)c1ccccc1 | 18.6% [at 81.1 µM]
CCOC(=O)c1ccccc1O | 4.61%
CCCOCCC | 4.98%
CC1(C)S[C@@H]2[C@H](NC(=O)C(C(=O)O)c3ccccc3)C(=O)N2[C@H]1C(=O)O (stereo partly specified) | -2.12%
Cc1ccc(C)c(N)c1 | -3.32%
Cc1cc(S(=O)(=O)O)c(N)cc1Cl | 2.72% [at 81.1 µM]
Cc1nnc(SCC2=C(C(=O)O)N3C(=O)[C@@H](NC(=O)Cn4cnnn4)[C@H]3SC2)s1 | -1.52%
CC(C)(C)C1CCCCC1=O (stereo unspecified) | -4.14%
CCCC(CCC)(C(=O)OCC)C(=O)OCC | -0.475%
CC(CNC1CCCCC1)OC(=O)c1ccccc1 (stereo unspecified) | -4.6%
CCOc1ccc(OCC)c(Cl)c1 | -20.7%
O=C(O)[C@@H]1CSCN1 | -15.7%
O=S(=O)(O)C(F)(F)F | 7.9%
CN1CCN(c2c(F)cc3c(=O)c(C(=O)O)cn(CCF)c3c2F)CC1 | -0.894%
O=C(O)c1cccc(Cl)c1Cl | -6.81%

Structure (SMILES) | activity change, negative = cytotoxicity
NCCCN1CCN(CCCN)CC1 | -19.9%
FC(F)(F)c1ccccc1 | 2.04%
COC(=O)N[C@H](C(=O)N[C@@H](Cc1ccccc1)[C@@H](O)CN(Cc1ccc(-c2ccccn2)cc1)NC(=O)[C@@H](NC(=O)OC)C(C)(C)C)C(C)(C)C | 7.31%
O=CCCc1ccccc1 | 1.43%
CCN[C@H]1CN(CCCOC)S(=O)(=O)c2sc(S(N)(=O)=O)cc21 | 3.22%
C=Cc1ccccc1 | 9.18%
COc1cc(Cl)ccc1Cl | 1.15% [at 81.1 µM]
Cc1ccsc1C(=CCCN1CCC[C@@H](C(=O)O)C1)c1sccc1C | -3.68%
N#CSCC(=O)O | 21.8%
CC1(C)C(=O)N(Cl)C(=O)N1Br | 18.5%
CC(C)Nc1nc(N)nc(Cl)n1 | 6.53%
CC(C)S | 11.3% [at 81.1 µM]
COc1cc(C)ccc1C(C)C | -12%
CCC1(C)NC(=O)NC1=O (stereo unspecified) | 6.51%
C=C(C)C(=O)OCCOP(=O)(O)O | -0.431% [at 81.1 µM]

Target: Vitamin D3 receptor (Homo sapiens) (UniProt P11473)
Experiment: qHTS assay to identify small molecule agonists of the vitamin D receptor (VDR) signaling pathway (AID 743222; calls by dose curve)
Conditions: HEK293T VDR-UAS-bla, beta-lactamase FRET ratio, 16 h; series mostly up to 63.5 µM; activation: at the top concentration
Summary of the method: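 Quantitative HTS agonist-mode screen: compounds in DMSO were pin-transferred onto VDR-bla cells and incubated 16 h at 37C, 5% CO2. Reporter activity was detected with LiveBLAzer B/G FRET substrate after 2 h at room temperature.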

Chain of Vitamin D3 receptor (Homo sapiens) (P11473 whole entry, looked up): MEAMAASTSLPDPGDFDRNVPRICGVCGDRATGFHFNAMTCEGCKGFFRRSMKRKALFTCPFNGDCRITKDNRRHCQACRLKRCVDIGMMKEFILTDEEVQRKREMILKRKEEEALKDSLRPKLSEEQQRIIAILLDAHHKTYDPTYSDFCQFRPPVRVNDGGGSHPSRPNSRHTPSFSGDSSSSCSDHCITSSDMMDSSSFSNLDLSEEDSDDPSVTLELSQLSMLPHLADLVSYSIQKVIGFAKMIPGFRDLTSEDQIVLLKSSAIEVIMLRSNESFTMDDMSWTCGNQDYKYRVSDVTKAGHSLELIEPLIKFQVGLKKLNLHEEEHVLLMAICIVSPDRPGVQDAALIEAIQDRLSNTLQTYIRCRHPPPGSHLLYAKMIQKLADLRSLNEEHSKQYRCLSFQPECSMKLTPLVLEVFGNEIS

Structure (SMILES) | activation
O=C(CCCl)NCc1ccccc1 | 0.0522%
Nc1cccc(S(=O)(=O)O)c1 | -3.78%
CCOC(=O)c1ccccc1O | 6.9%
CCCOCCC | 0.288%
CC1(C)S[C@@H]2[C@H](NC(=O)C(C(=O)O)c3ccccc3)C(=O)N2[C@H]1C(=O)O (stereo partly specified) | 0.392%
Cc1cc(S(=O)(=O)O)c(N)cc1Cl | -2.49% [at 81.1 µM]
O=C(O)[C@@H]1CSCN1 | 6.43%
Cc1ncc(CO)c(CN)c1O | 0%
O=S(=O)(O)C(F)(F)F | 5.04%
CN1CCN(c2c(F)cc3c(=O)c(C(=O)O)cn(CCF)c3c2F)CC1 | -1.93%
O=C(O)c1cccc(Cl)c1Cl | 9.02%
Cc1ccc([N+](=O)[O-])cc1Cl | -0.858% [at 81.1 µM]
NCCCN1CCN(CCCN)CC1 | 1.05%
FC(F)(F)c1ccccc1 | 12.9%
COC(=O)N[C@H](C(=O)N[C@@H](Cc1ccccc1)[C@@H](O)CN(Cc1ccc(-c2ccccn2)cc1)NC(=O)[C@@H](NC(=O)OC)C(C)(C)C)C(C)(C)C | -10.4%
OCCN1CCN(CCO)CC1 | 7.78% [at 81.1 µM]
CCCCN1C[C@H](O)[C@@H](O)[C@H](O)[C@H]1CO | -4.47%
O=CCCc1ccccc1 | -4.8%
CCN[C@H]1CN(CCCOC)S(=O)(=O)c2sc(S(N)(=O)=O)cc21 | 2.67%
C=Cc1ccccc1 | -1.21%
COc1cc(Cl)ccc1Cl | -2.1% [at 81.1 µM]
COc1cc(C)ccc1C(C)C | -2.6%
C=C(C)C(=O)OCCOP(=O)(O)O | -2.42% [at 81.1 µM]

Target: Vitamin D3 receptor (Homo sapiens) (UniProt P11473)
Experiment: qHTS assay to identify small molecule antagonists of the vitamin D receptor (VDR) signaling pathway (AID 743223; active = well fitted inhibition curve with a large enough effect in the signal ratio in the repeat runs, not every such curve was filed as active; the % refers to the signal ratio)
Conditions: VDR-UAS-bla HEK293T, beta-lactamase FRET ratio, 16 h; series mostly up to 61 µM; activity change, negative = inhibition: at the top concentration
Summary of the method: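 After VDR-bla cells are plated and left 4 h at 37C, DMSO-dissolved compounds and 3 nM (final) calcitriol agonist are added. Incubation continues 16 h at 37C; FRET beta-lactamase substrate then develops 2 h at room temperature.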

Structure (SMILES) | activity change, negative = inhibition
O=C(CCCl)NCc1ccccc1 | -6.23%
CCOC(=O)c1ccccc1O | 1.44%
CC1(C)S[C@@H]2[C@H](NC(=O)C(C(=O)O)c3ccccc3)C(=O)N2[C@H]1C(=O)O (stereo partly specified) | -9.62%
CCCC(CCC)(C(=O)OCC)C(=O)OCC | 2.77%
O=C(O)[C@@H]1CSCN1 | -0.314%
CC1=C(O)C(=O)OC1C (stereo unspecified) | -1.87%
O=S(=O)(O)C(F)(F)F | 8.69%
CN1CCN(c2c(F)cc3c(=O)c(C(=O)O)cn(CCF)c3c2F)CC1 | 6.91%
O=C(O)c1cccc(Cl)c1Cl | 19%
Cc1ccc([N+](=O)[O-])cc1Cl | 19.4% [at 78.8 µM]
NCCCN1CCN(CCCN)CC1 | -4.63%
FC(F)(F)c1ccccc1 | 19.4%
COC(=O)N[C@H](C(=O)N[C@@H](Cc1ccccc1)[C@@H](O)CN(Cc1ccc(-c2ccccn2)cc1)NC(=O)[C@@H](NC(=O)OC)C(C)(C)C)C(C)(C)C | 1.13%
OCCN1CCN(CCO)CC1 | 4.4% [at 78.8 µM]
CCCCN1C[C@H](O)[C@@H](O)[C@H](O)[C@H]1CO | 8.49%
O=CCCc1ccccc1 | 7.22%
CCN[C@H]1CN(CCCOC)S(=O)(=O)c2sc(S(N)(=O)=O)cc21 | 6.03%
C=Cc1ccccc1 | 0.287%
COc1cc(Cl)ccc1Cl | 14.5% [at 78.8 µM]
CC(C)Nc1nc(N)nc(Cl)n1 | -0.636%
COc1cc(C)ccc1C(C)C | 0.762%
CCC1(C)NC(=O)NC1=O (stereo unspecified) | -15.9%

System: not listed separately
Experiment: qHTS assay to identify small molecule agonists of the vitamin D receptor (VDR) signaling pathway - cell viability counter screen (AID 743224); note: nearly all actives have a fitted effect of over 50% in size
Conditions: VDR-bla HEK293T viability, CellTiter-Glo luminescence, 16 h; series mostly up to 62.6 µM; activity change, negative = cytotoxicity: at the top concentration
Summary of the method: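 Viability is measured in the same wells as the VDR-bla reporter assay: after 16 h compound treatment and 2 h substrate loading, CellTiter-Glo is added and luminescence read 30 min later.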

Structure (SMILES) | activity change, negative = cytotoxicity
O=C(O[C@@H](C(=O)O)[C@@H](OC(=O)c1ccccc1)C(=O)O)c1ccccc1 | 17.1% [at 81.1 µM]
Nc1cccc(S(=O)(=O)O)c1 | -1.12%
CCOC(=O)c1ccccc1O | 9.87%
CCCOCCC | 9.59%
CC1(C)S[C@@H]2[C@H](NC(=O)C(C(=O)O)c3ccccc3)C(=O)N2[C@H]1C(=O)O (stereo partly specified) | -4.19%
Cc1cc(NS(=O)(=O)c2ccc(N)cc2)nc(C)n1 | 22.3%
Cc1ccc(C)c(N)c1 | -0.14%
Cc1cc(S(=O)(=O)O)c(N)cc1Cl | -14.8% [at 81.1 µM]
CC(C)(C)C1CCCCC1=O (stereo unspecified) | 0.0812%
CCCC(CCC)(C(=O)OCC)C(=O)OCC | 8.32%
CC(CNC1CCCCC1)OC(=O)c1ccccc1 (stereo unspecified) | 6.9%
CCOc1ccc(OCC)c(Cl)c1 | 0.151%
O=C(O)[C@@H]1CSCN1 | -8.64%
CC1=C(O)C(=O)OC1C (stereo unspecified) | 3.89%
Cc1ncc(CO)c(CN)c1O | -0.22%
O=S(=O)(O)C(F)(F)F | 11.4%
CN1CCN(c2c(F)cc3c(=O)c(C(=O)O)cn(CCF)c3c2F)CC1 | 11%
O=C(O)c1cccc(Cl)c1Cl | -17.2%

Structure (SMILES) | activity change, negative = cytotoxicity
NCCCN1CCN(CCCN)CC1 | -5.55%
FC(F)(F)c1ccccc1 | 9.64%
COC(=O)N[C@H](C(=O)N[C@@H](Cc1ccccc1)[C@@H](O)CN(Cc1ccc(-c2ccccn2)cc1)NC(=O)[C@@H](NC(=O)OC)C(C)(C)C)C(C)(C)C | 3.46%
OCCN1CCN(CCO)CC1 | -0.26% [at 81.1 µM]
CCCCN1C[C@H](O)[C@@H](O)[C@H](O)[C@H]1CO | 14.6%
O=CCCc1ccccc1 | 5.35%
CCN[C@H]1CN(CCCOC)S(=O)(=O)c2sc(S(N)(=O)=O)cc21 | 1.38%
C=Cc1ccccc1 | 15.8%
COc1cc(Cl)ccc1Cl | 5.85% [at 81.1 µM]
Cc1ccsc1C(=CCCN1CCC[C@@H](C(=O)O)C1)c1sccc1C | 5.35%
N#CSCC(=O)O | 6.77%
CC1(C)C(=O)N(Cl)C(=O)N1Br | -10.4%
CC(C)Nc1nc(N)nc(Cl)n1 | 4.97%
CC(C)S | 9.37% [at 81.1 µM]
COc1cc(C)ccc1C(C)C | 10.8%
CCC1(C)NC(=O)NC1=O (stereo unspecified) | -2.67%
C=C(C)C(=O)OCCOP(=O)(O)O | 1.67% [at 81.1 µM]
